Calls of active or inactive are those of the source.

The values below come from PubChem BioAssay.

A short description of assay [1]: small molecules captured by biotinylated probe aFSTL3 – biochemical, small-molecule microarray, fluorescence 635/667, stem cell growth factor project, primary screen (AID 1064).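 Further: measures binding of the biotinylated anti-FSTL3 antibody to printed compounds.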 Conditions: higher = more signal.
A short description of assay [2]: binders from COS7 lysate, DM2A8 probe, primary screen, torsin A project, cell lysate, small-molecule microarray, fluorescence 635/667 (AID 1065). Conditions: higher = more signal, COS7 lysate expressing mutant human TOR1A.
Assay [3] in a line: small molecules captured by biotinylated probe aFGF2 – biochemical, small-molecule microarray, fluorescence 635/667, stem cell growth factor project, primary screen (AID 1067).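 Further: measures binding of biotinylated aFGF2 protein to printed compounds on slides; z-score merges feature fluorescence and signal-to-noise across triplicate slides.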 Conditions: higher = more signal.
Assay [4] can be described thus: small molecules captured by biotinylated probe aFGF10 – biochemical, small-molecule microarray, fluorescence 635/667, stem cell growth factor project, primary screen (AID 1071).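 Further: score merges 667 nm spot intensity and signal to noise from triplicate slides.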 Conditions: higher = more signal.
The target of assay [5] is Neurogenic locus notch homolog protein 2 (Homo sapiens) (UniProt Q04721). Kind of assay: small molecules binding Notch2 protein – biochemical, small-molecule microarray, 635 nm fluorescence, stem cell growth factors, primary screen (AID 1073). Conditions: higher = more signal.
Chain of Neurogenic locus notch homolog protein 2 (Homo sapiens) (Q04721 whole entry, looked up, canonical isoform): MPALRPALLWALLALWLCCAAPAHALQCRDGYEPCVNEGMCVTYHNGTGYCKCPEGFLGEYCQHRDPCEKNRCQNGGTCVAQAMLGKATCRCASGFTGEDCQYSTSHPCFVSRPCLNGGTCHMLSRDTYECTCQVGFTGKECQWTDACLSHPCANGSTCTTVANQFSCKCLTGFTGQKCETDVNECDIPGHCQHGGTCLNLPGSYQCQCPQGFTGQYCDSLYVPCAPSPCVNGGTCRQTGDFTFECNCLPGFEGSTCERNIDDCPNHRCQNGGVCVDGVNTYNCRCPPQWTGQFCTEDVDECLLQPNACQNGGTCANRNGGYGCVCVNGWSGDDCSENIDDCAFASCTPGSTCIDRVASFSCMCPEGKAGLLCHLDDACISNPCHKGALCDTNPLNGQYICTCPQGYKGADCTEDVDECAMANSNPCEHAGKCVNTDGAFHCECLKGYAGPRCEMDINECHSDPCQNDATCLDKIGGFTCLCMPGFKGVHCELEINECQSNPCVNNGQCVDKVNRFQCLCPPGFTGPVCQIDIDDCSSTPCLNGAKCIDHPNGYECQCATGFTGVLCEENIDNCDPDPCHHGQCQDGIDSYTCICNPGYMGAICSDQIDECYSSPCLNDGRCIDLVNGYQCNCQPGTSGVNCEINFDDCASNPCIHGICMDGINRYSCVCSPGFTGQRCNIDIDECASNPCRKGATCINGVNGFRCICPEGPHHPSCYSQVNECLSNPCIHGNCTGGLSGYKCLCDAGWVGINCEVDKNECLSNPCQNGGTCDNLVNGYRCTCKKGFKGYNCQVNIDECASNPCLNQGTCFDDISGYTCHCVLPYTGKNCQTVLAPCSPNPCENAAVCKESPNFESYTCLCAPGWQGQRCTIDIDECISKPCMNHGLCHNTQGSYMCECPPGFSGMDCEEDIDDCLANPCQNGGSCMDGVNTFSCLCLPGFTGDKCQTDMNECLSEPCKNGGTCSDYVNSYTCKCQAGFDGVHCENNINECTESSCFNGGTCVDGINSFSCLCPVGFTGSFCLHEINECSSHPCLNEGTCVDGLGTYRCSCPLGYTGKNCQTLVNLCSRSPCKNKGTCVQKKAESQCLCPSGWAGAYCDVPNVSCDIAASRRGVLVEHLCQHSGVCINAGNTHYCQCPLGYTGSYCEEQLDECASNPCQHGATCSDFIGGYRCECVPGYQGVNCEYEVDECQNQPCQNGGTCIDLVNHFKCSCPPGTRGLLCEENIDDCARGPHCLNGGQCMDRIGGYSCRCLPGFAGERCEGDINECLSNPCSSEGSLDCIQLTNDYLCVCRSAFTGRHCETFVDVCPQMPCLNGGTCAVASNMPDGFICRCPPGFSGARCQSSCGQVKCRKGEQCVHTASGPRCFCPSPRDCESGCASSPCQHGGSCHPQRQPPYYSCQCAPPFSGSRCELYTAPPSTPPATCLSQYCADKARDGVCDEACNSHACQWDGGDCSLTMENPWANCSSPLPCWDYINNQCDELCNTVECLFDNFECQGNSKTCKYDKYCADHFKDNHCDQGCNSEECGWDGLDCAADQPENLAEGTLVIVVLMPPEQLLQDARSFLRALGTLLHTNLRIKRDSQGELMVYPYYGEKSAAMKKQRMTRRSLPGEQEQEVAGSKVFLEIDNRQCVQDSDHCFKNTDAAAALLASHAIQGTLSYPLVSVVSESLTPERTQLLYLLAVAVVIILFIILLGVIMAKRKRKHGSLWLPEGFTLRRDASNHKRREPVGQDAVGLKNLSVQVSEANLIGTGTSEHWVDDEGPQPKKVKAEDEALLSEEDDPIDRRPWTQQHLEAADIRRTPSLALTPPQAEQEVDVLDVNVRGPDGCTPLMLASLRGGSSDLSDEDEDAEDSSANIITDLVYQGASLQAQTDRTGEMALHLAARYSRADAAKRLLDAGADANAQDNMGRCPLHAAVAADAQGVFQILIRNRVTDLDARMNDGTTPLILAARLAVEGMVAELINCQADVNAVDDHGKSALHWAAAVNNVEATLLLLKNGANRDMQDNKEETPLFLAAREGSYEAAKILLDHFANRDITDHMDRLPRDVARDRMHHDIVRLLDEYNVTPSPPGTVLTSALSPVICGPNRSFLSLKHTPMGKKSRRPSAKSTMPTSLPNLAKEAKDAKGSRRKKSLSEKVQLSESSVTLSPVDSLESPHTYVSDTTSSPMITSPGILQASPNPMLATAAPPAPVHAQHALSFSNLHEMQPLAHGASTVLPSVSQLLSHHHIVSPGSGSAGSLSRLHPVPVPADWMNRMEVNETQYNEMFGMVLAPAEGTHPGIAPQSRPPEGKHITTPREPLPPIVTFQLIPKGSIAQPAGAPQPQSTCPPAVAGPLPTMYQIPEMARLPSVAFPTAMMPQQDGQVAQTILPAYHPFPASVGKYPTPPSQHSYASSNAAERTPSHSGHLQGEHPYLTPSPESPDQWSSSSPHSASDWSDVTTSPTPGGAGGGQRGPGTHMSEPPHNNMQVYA
Assay [6] has as its target Pro-neuregulin-1, membrane-bound isoform (Homo sapiens) (UniProt Q02297). Kind of assay: small molecules binding neuregulin-1 protein – biochemical, small-molecule microarray, fluorescence 635/667, psychiatric disease protein project, primary screen (AID 1075).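 Further: score combines 667 nm spot fluorescence with signal to noise.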 Conditions: NRG1 binding, 635 nm fluorescence, higher = more signal.
The test system of assay [7] is Neuregulin-1 EGF-like domain. The assay can be described thus: small molecules binding NRG1 EGF domain – biochemical, small-molecule microarray, 635 nm fluorescence, primary screen (AID 1081).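 Further: binding of the protein to compounds printed on small-molecule microarray slides.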 As to conditions: higher = more signal.
A short description of assay [8]: FRG1 expression reporter modulators in myotubes – cell-based, C2C12 myotubes, firefly/Renilla luciferase, luminescence, FRG1 inhibition for FSHD, primary screen (AID 1084). As to conditions: FRG1 promoter luciferase, higher = more signal, called active from +8 up or from −8 down.
The nature of assay [9]: small molecules captured by biotinylated probe aFST – biochemical, small-molecule microarray, fluorescence 635/667, stem cell growth factor project, primary screen (AID 1086).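 Further: score merges 667 nm fluorescence with signal-to-noise of each printed compound spot.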 As to conditions: higher = more signal.
Assay [10] can be described thus: binders of probe aHhip on microarray, primary screen, stem cell growth factor project, biochemical, small-molecule microarray, fluorescence 635/667 (AID 1087).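 Further: score merges spot fluorescence at 667nm with spot signal to noise ratio.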 As to conditions: higher = more signal.
Assay [11] deals with PRMT1 (protein arginine N-methyltransferase 1). The assay can be described thus: small molecules binding arginine methyltransferase PRMT1 – biochemical, small-molecule microarray, 635 nm fluorescence, primary screen (AID 1088).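 Further: binding of Prmt1 protein to compounds spotted on small-molecule microarray slides.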 As to conditions: higher = more signal.
Assay [12] can be described thus: growth effects on S. cerevisiae YJM789 – YJM789 clinical isolate, OD600, 24 h, basal, primary screen (AID 1089).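 Further: growth of clinical yeast isolate S. cerevisiae YJM 789 seeded 1000 cells per well; test concentration not given here.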 Conditions: higher = more signal, called active from +8 up or from −8 down.
Assay [13] in a line: S. pombe growth modifiers, basal conditions – strain 972, OD600, 24 h, no modulator, primary screen (AID 1090).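 Further: basal condition with compound alone and no growth modifier present; test concentration not given here.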 As to conditions: S. pombe 972 growth, higher = more signal, called active from +8 up or from −8 down.
A short description of assay [14]: budding yeast growth modifiers under rapamycin – strain BY4716, OD600, 96 h, primary screen (AID 1091). Further: test concentration not given here. As to conditions: S. cerevisiae BY4716 + rapamycin, higher = more signal, called active from +8 up or from −8 down.
The target of assay [15] is Torsin-1A-interacting protein 2 (Homo sapiens) (UniProt Q8NFQ8). The assay can be described thus: small molecules binding lysate-expressed LULL1 – cell lysate, human LULL1 lysate, 635/667 nm fluorescence, primary screen (AID 1092).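 Further: probe is lysate of COS7 cells overexpressing human LULL1; score merges per-feature 667 nm fluorescence with signal-to-noise.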 Conditions: small-molecule microarray, hLULL1 lysate binding, 635 nm fluorescence; higher = more signal.
Chain of Torsin-1A-interacting protein 2 (Homo sapiens) (Q8NFQ8 whole entry, looked up): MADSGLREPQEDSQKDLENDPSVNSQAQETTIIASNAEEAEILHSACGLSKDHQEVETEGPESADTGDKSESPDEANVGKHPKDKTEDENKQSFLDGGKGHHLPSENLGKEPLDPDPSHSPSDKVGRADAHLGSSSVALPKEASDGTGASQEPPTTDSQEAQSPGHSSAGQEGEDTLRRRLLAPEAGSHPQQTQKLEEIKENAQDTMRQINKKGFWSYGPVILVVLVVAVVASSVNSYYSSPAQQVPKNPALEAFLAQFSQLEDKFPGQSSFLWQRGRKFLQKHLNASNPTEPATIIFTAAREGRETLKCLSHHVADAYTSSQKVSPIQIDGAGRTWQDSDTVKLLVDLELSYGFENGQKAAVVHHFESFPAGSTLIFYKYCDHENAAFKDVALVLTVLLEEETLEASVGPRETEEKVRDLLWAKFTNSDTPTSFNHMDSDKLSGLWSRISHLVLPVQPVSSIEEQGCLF
Assay [16] can be described thus: optical density change of DRC41 E. coli – strain DRC41, OD650, 24 h, E. coli filamentation project, primary screen (AID 1093).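 Further: MC1000 strain lacking acrAB efflux and sulA so SOS filamentation is blocked; test concentration not given here.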 As to conditions: E. coli DRC41 growth, higher = more signal, called active from +8 up or from −8 down.
A short description of assay [17]: probe aLefty2 binding to arrayed compounds – biochemical, biotinylated probe, 635/667 nm fluorescence, primary screen (AID 1094).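 Further: score merges spot fluorescence near 667 nm with spot signal-to-noise ratio.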 Conditions: small-molecule microarray, higher = more signal.
Assay [18] deals with Noggin (protein binding on small-molecule microarray). Kind of assay: small molecules binding Noggin protein – biochemical, 635/667 nm fluorescence, primary screen (AID 1095).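 Further: score merges 667 nm feature fluorescence with signal to noise over triplicate slides.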 As to conditions: 635 nm fluorescence, higher = more signal.
Assay [19] concerns the target Neurogenic locus notch homolog protein 3 (Homo sapiens) (UniProt Q9UM47). Kind of assay: small molecules binding NOTCH3 protein – biochemical, 635/667 nm fluorescence, primary screen (AID 1096). Conditions: small-molecule microarray, 635 nm fluorescence, higher = more signal.
A short description of assay [20]: probe aEGFR binding to arrayed compounds – biochemical, biotinylated probe, 635/667 nm fluorescence, primary screen (AID 1097).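 Further: probe is a biotinylated anti-EGFR antibody binding compounds printed on slides; score combines fluorescence near 667 nm and signal to noise of each spot.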 Conditions: small-molecule microarray, higher = more signal.

Chain of Pro-neuregulin-1, membrane-bound isoform (Homo sapiens) (Q02297 whole entry, looked up, the tested form may be a part, canonical isoform): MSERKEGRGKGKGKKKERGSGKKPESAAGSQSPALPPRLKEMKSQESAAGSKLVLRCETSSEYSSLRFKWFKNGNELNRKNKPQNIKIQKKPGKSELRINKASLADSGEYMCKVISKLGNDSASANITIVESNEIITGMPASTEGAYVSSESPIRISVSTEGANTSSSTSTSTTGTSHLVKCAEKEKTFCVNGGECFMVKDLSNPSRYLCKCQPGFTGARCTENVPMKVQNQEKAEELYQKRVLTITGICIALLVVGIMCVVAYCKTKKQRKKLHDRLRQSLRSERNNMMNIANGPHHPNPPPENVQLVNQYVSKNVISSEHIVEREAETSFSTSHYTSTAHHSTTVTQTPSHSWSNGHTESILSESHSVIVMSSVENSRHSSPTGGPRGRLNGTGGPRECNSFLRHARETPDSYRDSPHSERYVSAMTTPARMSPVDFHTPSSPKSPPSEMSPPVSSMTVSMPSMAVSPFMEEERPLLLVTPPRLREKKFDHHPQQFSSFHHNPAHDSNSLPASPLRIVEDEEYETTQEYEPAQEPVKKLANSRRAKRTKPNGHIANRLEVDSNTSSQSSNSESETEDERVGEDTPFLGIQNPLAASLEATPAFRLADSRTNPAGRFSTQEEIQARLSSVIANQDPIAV

As to `C=CCC(OC(C)=O)[C@@H]1[C@@H](N(Cc2ccc(-c3cccc(C(F)(F)F)c3)o2)C(=O)Cc2ccc(F)cc2)c2cc(OCCCO)ccc2N1C(=O)c1ccc(-c2ccccc2)cc1` (stereo not given in full), the composite z-score was 0.142 in assay [1]; -0.0983 in assay [2]; -0.129 in assay [3]; -0.556 in [4]; -0.606 in assay [5]; -0.0704 in [6]. The composite z-score is -0.387 in assay [7]; 0.0417 in assay [9]; -0.236 in [10]; -0.621 in [11]; 0.239 in assay [15]; -0.166 in assay [17]. For the same molecule, the composite z-score in assay [18] was -0.325; in assay [19], -0.362; in assay [20] it was -0.238. Moreover, the z-score in [8] was -0.245 (inactive); in assay [12] it was -0.182 (inactive); in assay [13], -0.258 (inactive); in [14], -0.507 (inactive); in assay [16], -1.33 (inactive).

With `C=CCC(OC(C)=O)[C@@H]1[C@@H](N(Cc2cc3ccccc3o2)C(=O)Cc2ccc(F)cc2)c2cc(OCCCO)ccc2N1C(=O)c1ccc(-c2ccccc2)cc1` (stereo not given in full), the composite z-score in [1] was 0.117; in assay [2], -0.103; in [3], -0.116; in assay [4], -0.263; in [5], -0.079; in assay [6], -0.399. In addition, the composite z-score in assay [7] is -1.03; in [9], 0.141; in assay [10] it was -0.0645; in assay [11], -1.44; in assay [15], 0.292; in assay [17] it was -0.0598. Further, the composite z-score was -0.737 in assay [18], -1.02 in [19] and -0.178 in [20]. In addition, the z-score in assay [8] is 0.051 (inactive); in [12], -0.277 (inactive); in [13], -0.801 (inactive); in assay [14], -0.76 (inactive); in assay [16], 1.64 (inactive).

For `COc1ccc([C@H]2C[C@H]3C(Br)=C[C@]2(OC)C(=O)[C@]32CO2)cc1`, the composite z-score in assay [1] is -0.207; in assay [2] it was -0.187; in [3], -0.0563; in assay [4], 1.02; in assay [5] it was -0.203; in assay [6], -0.228. Further, the composite z-score was -0.0338 in [7]; 0.198 in [9]; 0.0722 in assay [10]; -0.378 in assay [11]; -0.288 in assay [15]; -0.159 in [17]. Also, the composite z-score was 0.145 in assay [18], 0.372 in [19] and -0.151 in [20]. Besides, the z-score in assay [8] is 0.926 (inactive); in assay [12], -0.714 (inactive); in assay [13], -3.14 (inactive); in assay [14], -0.577 (inactive); in [16], -0.987 (inactive).

Turning to `Cc1ccc(S[C@]2(C(=O)NC(C)C)CC(=O)N(Cc3cc(C(F)(F)F)cc(C(F)(F)F)c3)[C@@H]2c2ccc(CO)cc2I)cc1`, the composite z-score in [1] was 0.808; in [2], -0.666; in assay [3], -0.103; in [4], -0.345; in [5], -1.7; in [6], 1.53. Also, the composite z-score was 0.74 in [7]; -0.666 in assay [9]; -0.0994 in [10]; 1.26 in assay [11]; 2.04 in [15]; -0.0544 in [17]. Besides, the values for the composite z-score in assay [18], in [19] and in [20] were -0.147, -0.513 and -0.317, respectively. The z-score in [8] is -0.321 (inactive); in assay [12], -0.698 (inactive); in [13], -2.47 (inactive); in assay [14] it was 1.2 (inactive); in assay [16], 0.715 (inactive).

On to `CC(=O)Nc1ccc([C@H]2[C@H](C)CC[C@H]3C(=O)N4[C@@H](CC[C@@H](C)[C@@H]4c4ccc(NC(C)=O)cc4)C(=O)N32)cc1`, for which the composite z-score in assay [1] was -0.508; in assay [2], 0.482; in [3], -0.1; in [4], 0.908; in assay [5] it was 0.68; in assay [6], 0.566. Moreover, the composite z-score is 1.1 in [7]; 0.0863 in assay [9]; 0.132 in assay [10]; 1.53 in [11]; 1.63 in assay [15]; -0.185 in assay [17]. In addition, the composite z-score in assay [18] is 0.651; in assay [19] it was 0.897; in [20], 0.107. Also, the z-score was 0.103 (inactive) in [8]; 0.817 (inactive) in assay [12]; -0.789 (inactive) in [13]; -0.145 (inactive) in [14]; 0.987 (inactive) in [16].
